Shiga toxin inh: A qHTS for Small Molecule Inhibitors of Shiga Toxin | inhibition, % at 38.7 µM | actives 9.2% (n = 290,000) | Vero cells, Shiga toxin protein synthesis inhibition reporter | AID 2315, 2010; in the data active means inhibition mostly above about 28%, no sharp cut-off; inactive means mostly below about 43%; further: 0% is about no effect
HCV inhibitor: qHTS Assay for Inhibitors of Hepatitis C Virus (HCV); Potency, µM (titrated, usually from 41.8 µM), for inactives: at the top dose activity change, negative = inhibition, hits mostly inhibitors; actives 3.4% (n = 340,000); Huh7.5.1 HCVcc-Cre infection, luciferase reporter, 44 h; AID 651820, 2012; active means well fitted inhibition curve with a large enough effect; inconclusive means small, poorly fitted or top-dose-only effect, or another doubt; inactive means no such curve, though single readings can be large or run the other way; further: potency means the concentration at half of the fitted maximal effect; on the % scale 0 is the no-effect control and ±100 the full control effect
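Cells seeded at 1,000/well and cultured 4 h, then compounds added followed by HCVcc-Cre virus (~0.5 moi). After 44 h further culture, luciferase substrate was added, plates held 15 min at room temperature, and luminescence read for 15 sec.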
Marburg entry inh: qHTS for inhibitors of binding or entry into cells for Marburg Virus; Potency, µM (highest dose often 37.8 µM), for the others: at the highest dose activity change, negative = inhibition, actives largely listed as inhibitors; actives 1.8% (n = 300,000); Marburg virus pseudotyped entry inhibition, cell reporter; calls by dose curve; tested in HEK293 cells; further: potency means the concentration at half of the fitted maximal effect; on the % scale 0 is the no-effect control and ±100 the full control effect
FMDV antiviral: High Throughput Screening for Foot and Mouth Disease Virus Antivirals. FMDV antiviral cell-based qHTS. Potency, µM (highest dose often 57.9 µM), inactives show top-dose activity change, negative = inhibition, most hits filed as inhibitors. actives 1.2% (n = 410,000); calls by dose curve; tested in HEK293T cells; further: read-out not given here; potency means the concentration at half of the fitted maximal effect; on the % scale 0 is the no-effect control and ±100 the full control effect; nearly all actives have a fitted effect of over 45% in size
CHX counter: Cycloheximide Counterscreen for Small Molecule Inhibitors of Shiga Toxin. cell reporter, cycloheximide protein synthesis inhibition counterscreen. max response, %. actives 12% (n = 300,000); in the data active means max response mostly above about 13%, no sharp cut-off; inactive means mostly below about 14%; further: read at 38.3 µM for the half of the compounds with a filed dose; 0% is about no effect
Lassa entry inh: qHTS for Inhibitors of binding or entry into cells for Lassa Virus | Potency, µM (highest dose often 37.9 µM), for the others: at the top dose activity change, negative = inhibition, actives largely listed as inhibitors | AID 540256, 2011 | actives 1.2% (n = 300,000) | Lassa virus pseudotype entry inhibition, cell reporter; calls by dose curve; tested in HEK293 cells; further: potency means the concentration at half of the fitted maximal effect; on the % scale 0 is the no-effect control and ±100 the full control effect; nearly all actives have a fitted effect of over 50% in size
An asterisk follows results filed as active; ? = inconclusive; nt = no result shown; + = active, no number; [ ] = remark or other dose. A selection: hits, their analogues and other compounds. The true share with any hit is near 13%.

SMILES | Shiga toxin inh | HCV inhibitor | Marburg entry inh | FMDV antiviral | CHX counter | Lassa entry inh
CCOc1cc(/C=N/NC(=O)CSc2nncn2C)ccc1OCC(N)=O | 72 | 11% | 2% | -16% | 29 | -2%
CCOC(=O)c1c(C)n(C)c2cc(Br)c(C(=O)OC)cc12 | -6 | 10µM* | ? | -18% | 2 | -4%
COc1cc(OC)cc(C(=O)NC2CCSC2=O)c1 (stereo not given) | 2 | ? | 16% | 10% | -3 | -13%
COc1cc(/C=C/C(=O)O)cc(S(=O)(=O)Nc2ccccc2Oc2ccccc2)c1OC | 2 | 8% | nt | -20% | -2 | nt
Cc1ccc(C)c(S(=O)(=O)N2CCN(C(=O)Cn3[nH]c(=O)c4ccccc4c3=O)CC2)c1 | nt | -1% | -10%[46.1 µM] | -4% | nt | 0%
CCc1cccc(C)c1NC(=S)NCC(c1cccnc1)N(C)C (stereo not given) | -7 | 30% | ? | -1% | 3 | 8%
CC1CN(CC(=O)NCCC2COc3ccccc3O2)Cc2cc(Cl)ccc2O1 (stereo not given) | nt | nt | nt | -5% | nt | nt
CCc1ccc2[nH]c(=O)c(CN(Cc3ccccc3)C(=O)Nc3ccccc3OC)cc2c1 | -5 | 2.5µM* | ? | -17% | 1 | -20%
C=CCn1c(C)cc(C(=O)COC(=O)/C=C/c2cccc(OC)c2)c1C | 4 | 13µM* | nt | -5% | 27* | nt
O=C(CN1CCc2ccccc2C1)Nc1cccc(S(=O)(=O)N2CCCC2)c1 | -3 | -13% | ? | -15% | 1 | -11%
CC(NC(=O)/C=C/c1ccco1)c1nc2ccccc2n1Cc1ccccc1F (stereo not given) | 60 | -4% | -8% | -10% | 27* | -10%
O=C(Cn1cc2c(n1)CCCCC2)N1CCCCC1 | 38 | 23% | ? | 21% | 18* | 0%
O=C(/C=C/N1CCOCC1)c1cc2ccccc2o1 | 71* | 19% | ? | -18% | 27* | -27%
O=C(N/N=C/c1ccc(Cl)s1)C(O)c1ccccc1 (stereo not given) | 16 | -3% | nt | 123% | 7 | nt
CCOC(=O)c1ccc(Nc2cnc3ccccc3n2)cc1 | 78* | 16% | ? | 27% | 47* | 16%
Nc1nc2n(n1)C(=O)CC(c1ccc(Cl)cc1)N2 (stereo not given) | 17 | 25% | nt | 4% | -1 | nt
Cc1ccc(Cl)c(OCC(=O)OCC(=O)c2ccc[nH]2)c1 | nt | 5% | 1% | -2% | nt | 18%
Cc1nc(N2CCN(c3ccccn3)CC2)c2c(C)c(C(=O)N3CCN(c4ccccc4F)CC3)sc2n1 | -3 | 32µM* | 7.9µM* | ? | -4 | ?
CN1c2ccccc2C(C)(C)C12CC(CCl)=NO2 (stereo not given) | 15 | 11% | -5% | ? | -3 | ?
COc1cccc(-c2nnn(C/C(N)=N/O)n2)c1 | -6 | 11% | ? | 42% | 37* | 22%
O=C(Nc1cnc2ccccc2c1)c1cccc(-n2cnnn2)c1 | 164* | 5% | 12% | 35% | 88* | ?
Cc1cccc(OCC(=O)Nc2ccc(N3CCN(C(=O)c4ccccc4)CC3)cc2)c1C | -5 | ? | 3% | 14µM* | -2 | -18%
Cc1cccn2cc(-c3cccc(NC(=O)c4cccs4)c3)nc12 | 71* | -19% | ? | 31% | 32* | 29%
CC(=O)Nc1sc(C)c(C)c1C(=O)OCC(=O)Nc1ccccc1 | nt | ? | nt | 9% | nt | nt
Cc1ccc(S(=O)(=O)N2CCCC2CNC(=O)c2ccc3c(c2)OCO3)cc1 (stereo not given) | nt | ? | ? | 3% | nt | -29%
SMILES | Shiga toxin inh | HCV inhibitor | Marburg entry inh | FMDV antiviral | CHX counter | Lassa entry inh
CC(C)(C)c1cnnn1-c1ccc(C(=O)CCl)cc1 | -8 | ? | ? | 3% | -2 | ?
CCS(=O)(=O)N1Cc2ccccc2CC1C(=O)Nc1ncc(C)s1 (stereo not given) | 108* | 0% | 3% | 69% | 40* | 18%
C(=N\Nc1nc(N2CCOCC2)nc(N2CCOCC2)n1)/c1ccncc1 | -5 | 2% | ? | -8% | -2 | -3%
COc1ccc(OC)c(C(=O)c2ccc(C(=O)Nc3ccc4ccccc4c3)cc2)c1 | + | ? | ? | -12% | 50* | 10µM*
Cc1ccc(-c2nc3ncccc3o2)cc1NC(=O)C(C)(C)C | -6 | -16% | nt | -1% | -3 | nt
Nc1nccnc1C(=O)N/N=C/c1ccco1 | 93* | 21% | nt | 57% | 63* | nt
Cc1ccc(Cl)cc1N1CCN(C(=O)CCn2c(=O)c3cccn3c3cccnc32)CC1 | nt | nt | nt | ? | nt | 0%[46.1 µM]
CCOCCCNC(=O)C1CCCN(S(=O)(=O)c2ccc(-n3cnnn3)cc2)C1 (stereo not given) | -4 | -6% | 1%[46.1 µM] | -7% | -6 | nt
Cc1cccc(C)c1NC(=O)C1c2ccccc2OCC(=O)N1Cc1ccccc1 (stereo not given) | nt | nt | nt | -21% | nt | nt
Cc1noc(C)c1C(=O)NCc1cccs1 | 21 | 13% | ? | -2% | 4 | -2%
CCN1C(=O)c2cccc3c(NC(=O)c4ccc5c(c4)OCCO5)ccc1c23 | 10 | ? | 10% | nt | 13* | -31%
CCOc1c2ccccc2nn1CCO | nt | -19% | nt | -1% | nt | nt
COC(=O)/C(=N/Nc1cccc(C)c1)N1CCCc2ccccc21 | 43 | 33% | 21% | -9% | 19* | 1%
O=[N+]([O-])c1ccc(C(O)CN2CCN(Cc3ccccc3)CC2)cc1 (stereo not given) | -1 | -1% | ? | -4% | -1 | 5%[46.1 µM]
COC(=O)CCC(=O)c1oc2ccc(Br)cc2c1N | + | 6% | ? | 22% | 41* | 16%
Cc1ccc(CN=C(N)Nc2nc(C)cc(C)n2)cc1 | -12 | 16µM* | 11µM* | -24% | -7 | -23%
c1ccc2c(C3=NNC(=NC4CC4)SC3)c[nH]c2c1 | 17 | 11% | ? | -61% | 38* | 11µM*
COc1cc2c3nnc(-c4ccccc4)c-3cn(Cc3ccccc3F)c2cc1OC | -18 | ? | ? | -15% | 11 | ?
COc1ccc(/C=C/C(=O)NC(=S)N2CCN(c3ccccc3OC)CC2)cc1 | 22 | -13% | ? | 41% | 20* | 26%[46.1 µM]
COc1ccccc1CCC(=O)Nc1nccs1 | 32 | ? | 29% | 21% | 14* | 24%
CN(Cc1ccccc1)C(=O)Cn1c(=O)oc2cc(S(=O)(=O)N3CCCC3)ccc21 | -8 | -14% | 0% | -25% | -4 | nt
CCOc1cc(CNc2ccc(N(C)C)cc2)cc(Br)c1OCC(=O)NC(C)(C)C | 38* | 11µM* | -10% | 14µM* | 36* | ?
NC(=O)c1cc([N+](=O)[O-])ccc1NCc1ccc(N)cc1 | nt | -5% | nt | 8.9µM* | nt | nt
CCOC(=O)CN1C=C(c2ccc3ccccc3n2)C(C[N+](=O)[O-])c2ccccc21 (stereo not given) | 22 | -19% | 2% | 21% | 11* | 9%
COc1ccc(C(C[N+](=O)[O-])c2c(-c3ccccc3)cc3ccccn23)cc1 (stereo not given) | 30 | -12% | -10% | 21% | 40* | -29%
COC(=O)c1ccc(NC(=S)N2CCN(Cc3ccccc3OC)CC2)cc1 | -4 | -23% | nt | -1% | -1 | nt
CCCC(=O)N1CCN(c2nc3ccc(F)cc3s2)CC1 | nt | nt | nt | -20% | nt | -30%[46.1 µM]

High-throughput results (PubChem BioAssay)
